Assay outcomes (PubChem BioAssay)
IL1B secr inh: blocks inflammasome-driven IL-1 beta release; activity change, % at 57.5 µM; THP-1 LPS/ATP IL-1B secretion, AlphaLISA, 16 h; active compounds read low; 360,000 compounds, 4.7% hits; AID 743279; in the data active = activity change below about -50%; inconclusive = mostly about -30% to -49%
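THP-1 cells pretreated 1 hr with compounds (up to 57.5 uM final), then stimulated with LPS (250 ng/mL final) plus ATP (1.25 mM final); secreted IL-1B measured by AlphaLISA after 16 hr, decreased signal indicating inhibition.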
HT1080-NT tox: kills 2HG-producing HT-1080-NT fibrosarcoma cells; 360,000 compounds, 1.6% hits; HT-1080-NT fibrosarcoma viability, CellTiter-Glo ATP luminescence, 48 h; AID 686970; Potency, µM (titrated, usually from 46.1 µM), inactives show at the highest dose activity, negative = less viability, most hits filed as cytotoxic;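 also: NT is the 2HG producing partner of a matched IDH1 knockdown line; potency is read from the fitted curve at half-maximal effect; 0% = DMSO-treated cells and -100% = media-only wells without cells; nearly all actives have a fitted effect of over 55% in size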
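Viability by CellTiter-Glo luminescence after 48 h compound exposure at 37C of HT-1080-NT cells (750/well, RPMI, 5% FBS). % activity scaled between DMSO wells and medium-only wells, then curve-fitted and categorized by curve class.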
TDP1 cell noCPT: qHTS for Inhibitors of human tyrosyl-DNA phosphodiesterase 1 (TDP1): qHTS in cells in absence of CPT; DT40 Tdp1-/- hTDP1 cells, no CPT, ATP luminescence, 48 h; Potency, µM (doses to about 46.2 µM), inactives show at the top dose activity change, negative = growth inhibition, hits mostly inhibitors; 420,000 compounds, 15% hits; AID 686978, 2013; also: potency is read from the fitted curve at half-maximal effect; nearly all actives have a fitted effect of over 55% in size
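DT40 Tdp1-/-;hTDP1 cells, no CPT (DMSO vehicle only), 400 cells/well; compounds pin-transferred; ≥48 hr, 37 °C; CellTiter-Glo 30 min RT dark, luminescence read.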
TDP1 cell CPT: growth inhibition of DT40 Tdp1-/-;hTDP1 cells with camptothecin (screen for TDP1 inhibitors); AID 686979; Potency, µM (series often up to 46.2 µM), without a hit: at the highest dose activity change, negative = growth inhibition, usual class: inhibitors; 420,000 compounds, 12% hits; chicken DT40 Tdp1-/-;hTDP1 cells + 20 nM CPT, ATP luminescence, 48 h; also: potency is read from the fitted curve at half-maximal effect; nearly all actives have a fitted effect of over 55% in size
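Chicken DT40 Tdp1-/- cells stably complemented with human TDP1 were seeded at 400 cells/well in medium containing 20 nM camptothecin, exposed to pin-transferred compounds, and grown at 37 °C for at least 48 hr. Viability was read as ATP luminescence.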
HT1080 IDH1KD tx: toxicity to HT-1080 IDH1 knockdown cells (counter line); HT-1080 IDH1 knockdown viability, ATP luminescence, 48 h; Potency, µM (highest dose often 46.1 µM), inactives show at the top dose activity, negative = toxicity, actives largely listed as cytotoxic; 360,000 compounds, 2% hits;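 also: potency is read from the fitted curve at half-maximal effect; 0% = DMSO wells and -100% = cell-free medium wells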
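Assay cells: HT-1080 with IDH1 knockdown, 750 per well, RPMI/5% FBS. Exposure: 48 h at 37 °C following 2 h pre-incubation. Read: CellTiter-Glo luminescence; fitted concentration-response, curve class assigned.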
* = called active by the depositor; ? = inconclusive; . = no result given; [ ] = another dose, or the depositor's remark. The list is not random: actives were taken first. Their share in the collection is about 19%. Unless noted, calls follow the shape of the dose curve; as a rule, active = well fitted curve in the direction sought with a large enough effect; inconclusive = small, poorly fitted or top-dose-only effect, or another doubt; inactive = no such curve, though single readings can be large; an effect the other way counts as inactive or inconclusive. Unless noted, % is scaled to controls: 0 for no effect and ±100 for the full control effect.

SMILES	IL1B secr inh	HT1080-NT tox	TDP1 cell noCPT	TDP1 cell CPT	HT1080 IDH1KD tx
Oc1c(C(c2ccc(Cl)cc2Cl)N2CCCC2)sc2nc(-c3ccco3)nn12 (stereo unspecified)	.	.	-22%	-7%	.
O=C(c1cc(F)c(F)c(F)c1F)N1CCN(Cc2ccc3c(c2)OCO3)CC1	-11	-1%	-17%	?	1%
Cc1cccc(NC(=O)/C=C/c2ccc(Cl)cc2)n1	-3	-15%	18µM*	?	?
Cc1cc(C)c2sc(N3CCN(C(=O)c4ccc(N(C)C)cc4)CC3)nc2c1	.	.	15µM*	?	.
Cc1ccc(C)c(N2CCN(c3ccc(NC(=O)c4cccs4)cc3C(=O)O)CC2)c1	.	.	?	-23%	.
CC(C)c1nc(SCC(=O)N2c3ccccc3CC2C)c2ccccc2n1 (stereo unspecified)	-99*	?	?	?	-22%
CC[n+]1ccccc1/C=C1\Sc2ccc(C)cc2N1C	-77*	23µM*	0.33µM*	0.46µM*	9.2µM*
Cc1nn(C)c(C)c1S(=O)(=O)N(CC(=O)N1CCc2ccccc21)c1ccc(C(C)C)cc1	0	-8%	?	-28%	-3%
Cn1c(=O)c2[nH]c(CCCCCCCCc3nc4ccccc4[nH]3)nc2n(C)c1=O	-60*	?	5.2µM*	7.3µM*	-16%
COc1ccccc1C(=O)NCCC(=O)NCc1ccncc1	-26	6%	-7%	-24%	3%
CCC(C)(C)C1CCC(=NNC(=S)Nc2ccccc2)CC1 (stereo unspecified)	-5	2%	15µM*	?	-8%
CCCC(=O)Nc1nnc(SCc2cc(=O)n3cccc(C)c3n2)s1	.	.	-24%	-5%	.
COc1ccccc1C(=O)N[C@@H]1c2ccccc2C2(CCN(Cc3nccs3)CC2)[C@H]1OC	.	.	-83%	-11%[9.04 µM]	.
Cn1ccc(NC(=O)Nc2cccc(C(F)(F)F)c2)n1	-22	14%	-23%	-6%	2%
Fc1ccc(CN2CCCN(C(=S)Nc3ccc(F)cc3)CC2)cc1	-7	0%	-23%	-12%	0%
COc1ccc(C(=O)Oc2c(CN3CCOCC3)cc(Cl)c3cccnc23)cc1	27	21µM*	5.8µM*	8.2µM*	?
O=CNc1cc(-c2ccc(C(=O)NC3CC3)cc2)cn2c(-c3ccc(F)c(Cl)c3)cnc12	0	?	13µM*	18µM*	?
CC(=O)c1cccc(NS(=O)(=O)c2ccc3c(c2)NC(=O)CC(=O)N3)c1	.	.	1%	5%	.
Cc1ccc(S(=O)(=O)C(NC(=O)c2ccccc2)=C(Cl)Cl)cc1	-117*	?	13µM*	23µM*	?
COc1cccc(NC(=O)CN(C)C(=O)c2ccc(NC(=O)CC3SC(N4CCCC4)=NC3=O)cc2)c1 (stereo unspecified)	0	6%	-24%	3%	-6%
C[C@@H]1CC=C[C@H]2[C@H]1C(=O)N(Cc1ccccc1)[C@H]2c1ccc2ccccc2c1	15	-25%	?	?	?
NC(Cc1ccc(C(F)(F)F)cc1)c1csc(Nc2ccc(C(=O)NCc3ccco3)cn2)n1 (stereo unspecified)	-13	12µM*	?	15µM*	7.3µM*
Cc1cccc(C(=O)N2CCCC(N3CCN(c4ccccc4)CC3)C2)n1 (stereo unspecified)	47	1%	10%	-20%	10%
CCOC(=O)C1CCN(C(=O)Nc2cc(Cl)cc(Cl)c2)CC1	8	-11%	?	18µM*	-7%
CC(C)(C)NCc1cc(Cl)ccc1OCc1cccs1	0	-13%	?	15µM*	-16%
SMILES	IL1B secr inh	HT1080-NT tox	TDP1 cell noCPT	TDP1 cell CPT	HT1080 IDH1KD tx
COc1ccc(S(=O)(=O)N(C)CC(=O)O)c2ccccc12	20	19%	-12%	-9%	-9%
NC(c1ccncc1)c1ccc(Cl)cc1 (stereo unspecified)	4	-2%	6%	?	-2%
CCC1C(=O)C[C@H]2CCN3C(=O)CCCC1C23 (stereo partly specified)	11	13%	9%	0%	12%
COc1ccc([N+](=O)[O-])cc1NC(=O)c1cn(-c2ccc(C)c(C)c2)c(=O)c2ccccc12	8	0%	-32%	-10%	-10%
Cc1ccc(S(=O)(=O)N(CC(=O)NCc2ccco2)Cc2ccccc2F)cc1	-20	8%	-102%	-95%	11%
COc1ccc(OC)c(CNC(=O)Cn2ncc3c([nH]c4ccc(C)cc43)c2=O)c1	.	.	-3%	-13%	.
CCCNC(=O)COC(=O)c1ccccc1OCc1ccc(Cl)cc1	-5	-3%	?	-9%	-4%
Cc1cc(O)c(C2(O)C(=O)Nc3cc(Br)ccc32)cc1C (stereo unspecified)	?	-23%	-41%	?	?
O=C(C[n+]1cccc(Br)c1)c1ccc(I)cc1	.	.	-94%	2.2µM*	.
COc1cccc(CN(C)C(=O)c2ccc(S(=O)(=O)Nc3cccc(C)c3C)cc2)c1OC	-12	-12%	18µM*	18µM*	-24%
CC1=C[C@H](C)[C@H](c2c(F)cccc2Cl)CC1=O	4	8%	-15%	-10%	-4%
Cc1cc(C)c(S(=O)(=O)N(C)CC(=O)N2CCCC2)c(C)c1	20	4%	?	-6%	0%
COc1ccc(CNC(=O)CN(C(=O)CCC(=O)Nc2nccs2)c2cccc(C)c2)cc1	17	?	?	?	?
CCOC(=O)c1c(NC(=O)CSc2nc3nc(C)cc(C)n3n2)sc(CC)c1C	28	-3%	?	12µM*	12%
Cc1cccc(C)c1NC(=O)Nc1cccs1	15	-8%	18µM*	18µM*	-7%
[O-][n+]1ccccc1/C=C/c1ccccc1	-18	26%	-2%	5%	5%
OCCNc1nc(NCc2ccccc2)c2ccccc2n1	-99*	?	?	?	?
COc1ccccc1-c1cc(C(=O)N2CCN(c3ccccc3)CC2)no1	20	8%	-13%	?	-10%
COc1ccc(-c2csc(NC(CO)c3nc4ccccc4n3Cc3ccc(C)cc3)n2)cc1 (stereo unspecified)	-22	?	?	26µM*	-7%
Cc1nn(-c2ccccc2)c2c1C(c1ccccc1)C(C#N)=C(N)O2 (stereo unspecified)	13	6%	?	?	7%
Cc1cccc(NC(=O)CC2C(=O)NCCN2C(=S)Nc2ccccc2)c1 (stereo unspecified)	-61*	-1%	-1%	-1%	-6%
O=C1CCCC2=C1C1(CCCCC1)N=C(Nc1nc3ccccc3o1)N2	-27	-9%	13µM*	?	-20%
